Test results taken from PubChem BioAssay (NCATS).
Records with an inconclusive call do not appear. The source made the active and inactive calls. Calls come from the whole dose curve; as a rule, active = well fitted cell-killing curve with a large enough effect; inconclusive = small, poorly fitted or top-dose-only effect, or effect the other way; inactive = flat fitted curve, though single readings scatter.

What was measured:
Test in all cases: Primary qHTS to identify gynecologic anti-cancer compounds using libraries of approved drugs and bioactive compounds (AID 1345084); note: nearly all actives have a fitted effect of over 55% in size
Conditions in all cases: Gynecologic cancer cell panel viability, ATPlite luminescence, 48 h; series mostly up to 57.5 µM
OV90 = system: OV90
In short: (§1)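 ATP-based viability (ATPlite), 1,000 cells/well, 16 h pre-incubation, 48 h compound at 37 C, 5% CO2, 15 min RT before read.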

PA-1 = system: PA-1
In short: as §1

SKOV3 = system: SKOV3
In short: as §1

Tov-21-G = system: Tov-21-G
In short: as §1

Tov112D = system: Tov112D
In short: as §1
% is set by controls: 0 for no effect and ±100 for the full control effect.

COc1cccc(Cn2ncc3c4sc(S(C)=O)cc4n(C)c3c2=O)c1 (stereo not given)
inactive: Potency (OV90) | Potency (PA-1) | Potency (SKOV3) | Potency (Tov-21-G) | Potency (Tov112D)

CCCC1=CC2=C(CO1)C(=O)C(C)(O)C(OC(=O)c1c(C)cc(OC)cc1O)C2 (stereo not given)
inactive: Potency (OV90) | Potency (PA-1) | Potency (SKOV3) | Potency (Tov-21-G) | Potency (Tov112D)

CC(O)C/C=C/C=C/C(=O)OC1C=C2COC(=O)C2(O)C2(C)CCCC(C)(C)C12 (stereo not given)
inactive: Potency (OV90) | Potency (PA-1) | Potency (SKOV3) | Potency (Tov-21-G) | Potency (Tov112D)

Cc1oc(S(=O)(=O)N2CCCCC2)cc1NC(=O)Nc1ccccc1
inactive: Potency (OV90) | Potency (PA-1) | Potency (SKOV3) | Potency (Tov-21-G) | Potency (Tov112D)

CCN(CCN(C)C)C(=O)CNCc1cc(C(N)=O)ccn1
inactive: Potency (OV90) | Potency (PA-1) | Potency (SKOV3) | Potency (Tov-21-G) | Potency (Tov112D)

CCC(C)C(=O)O[C@H]1C[C@](C)(O)[C@]23OC(C)(C)[C@H](C[C@H](OC(=O)c4ccccc4)[C@]2(COC(C)=O)[C@H]1OC(=O)C(C)CC)[C@H]3OC(C)=O (stereo not given in full)
inactive: Potency (OV90) | Potency (PA-1) | Potency (SKOV3) | Potency (Tov-21-G) | Potency (Tov112D)

CC1(C)CC2C(O)C3=C(CC(C)(O)C2C1)C(=O)OC3 (stereo not given)
inactive: Potency (OV90) | Potency (PA-1) | Potency (SKOV3) | Potency (Tov-21-G) | Potency (Tov112D)

C/C(=C\CCC1(C)C2CC3C(C2)C31C)C(=O)O (stereo not given)
inactive: Potency (OV90) | Potency (PA-1) | Potency (SKOV3) | Potency (Tov-21-G) | Potency (Tov112D)

COc1ccc(C2OCC3C(c4cc(OC)c5c(c4)OCO5)OCC23)cc1OC (stereo not given)
inactive: Potency (OV90) | Potency (PA-1) | Potency (SKOV3) | Potency (Tov-21-G) | Potency (Tov112D)

CC(/C=C/C=C(\C)C(=O)O[C@@H]1O[C@H](CO[C@@H]2O[C@H](CO)[C@@H](O)[C@H](O)[C@H]2O)[C@@H](O)[C@H](O)[C@H]1O)=C\C=C\C=C(C)\C=C\C=C(/C)C(=O)O[C@@H]1C[C@](O)(C(=O)O)C[C@@H](O)[C@H]1OC(=O)/C=C/c1ccc(O)c(O)c1
inactive: activity change, negative = cytotoxicity (OV90) 8.2% [at 11.6 µM] | activity change, negative = cytotoxicity (PA-1) -12.7% [at 11.6 µM] | activity change, negative = cytotoxicity (SKOV3) 3.61% [at 11.6 µM] | activity change, negative = cytotoxicity (Tov-21-G) 0.602% [at 11.6 µM] | activity change, negative = cytotoxicity (Tov112D) -1.9% [at 11.6 µM]

COc1cc(-c2ccc(O)cc2)c(OC)c(O)c1C1=CC(=O)OC1CC(=O)O (stereo not given)
inactive: Potency (OV90) | Potency (PA-1) | Potency (SKOV3) | Potency (Tov-21-G) | Potency (Tov112D)

O=C(C1OC1/C=C/c1ccc2c(c1)OCO2)N1CCCCC1 (stereo not given)
inactive: Potency (OV90) | Potency (PA-1) | Potency (SKOV3) | Potency (Tov-21-G) | Potency (Tov112D)

O=C(O)C[C@H]1CCC(=O)[C@@H]1C/C=C\CCO
inactive: Potency (OV90) | Potency (PA-1) | Potency (SKOV3) | Potency (Tov-21-G) | Potency (Tov112D)

COC(=O)Cn1nc(-c2cccc(OC)c2)c2ccccc21
inactive: Potency (OV90) | Potency (PA-1) | Potency (SKOV3) | Potency (Tov-21-G) | Potency (Tov112D)

COC(=O)[C@H](O)[C@H]1C(C)(C)[C@H](OC(C)=O)[C@@]2(O)C(=O)[C@]1(C)C1CC[C@]3(C)C(CC(=O)O[C@H]3c3ccoc3)[C@]13O[C@@H]32 (stereo not given in full)
inactive: Potency (OV90) | Potency (PA-1) | Potency (SKOV3) | Potency (Tov-21-G) | Potency (Tov112D)

Cc1ccccc1-c1cc(N2CCN(C)CC2)ncc1N(C)C(=O)C(C)(C)c1cc(C(F)(F)F)cc(C(F)(F)F)c1
inactive: Potency (OV90) | Potency (PA-1) | Potency (SKOV3) | Potency (Tov-21-G) | Potency (Tov112D)

NCCCCN(Cc1nc2ccccc2[nH]1)[C@H]1CCCc2cccnc21
inactive: Potency (OV90) | Potency (PA-1) | Potency (SKOV3) | Potency (Tov-21-G) | Potency (Tov112D)

C=C(C)C1CCC2(C(=O)OC3OC(COC4OC(CO)C(O)C(O)C4O)C(OC4OC(C)C(O)C(O)C4O)C(O)C3O)CCC3(C(=O)O)C(CCC4C5(C)CCC(=O)C(C)(C)C5CCC43C)C12 (stereo not given)
inactive: activity change, negative = cytotoxicity (OV90) -0.071% [at 11.6 µM] | activity change, negative = cytotoxicity (PA-1) 8.9% [at 11.6 µM] | activity change, negative = cytotoxicity (SKOV3) -6.38% [at 11.6 µM] | activity change, negative = cytotoxicity (Tov-21-G) 0.715% [at 11.6 µM] | activity change, negative = cytotoxicity (Tov112D) -0.367% [at 11.6 µM]

CC1=C(CCC(C)O[C@@H]2O[C@H](CO)[C@@H](O)[C@H](O)[C@H]2O)C(C)(C)CC(O)C1 (stereo not given in full)
inactive: Potency (OV90) | Potency (PA-1) | Potency (SKOV3) | Potency (Tov-21-G) | Potency (Tov112D)

C[C@@H]1O[C@@H](O[C@H]2[C@@H]3C=CO[C@@H](O[C@@H]4O[C@H](CO)[C@@H](O)[C@H](O)[C@H]4O)[C@@H]3[C@@]3(CO)O[C@@H]23)[C@H](OC(=O)/C=C/c2ccc(O)cc2)[C@H](O)[C@H]1O
inactive: Potency (OV90) | Potency (PA-1) | Potency (SKOV3) | Potency (Tov-21-G) | Potency (Tov112D)

Cc1sc(C)c(C(=O)NC2(c3ccc(C(=O)O)cc3)CC2)c1Cc1ccc(C(F)(F)F)cc1
inactive: Potency (OV90) | Potency (PA-1) | Potency (SKOV3) | Potency (Tov-21-G) | Potency (Tov112D)
